CF NFkB inh: cystic fibrosis NF-kB activation inhibition. KKLEB NF-kB-GFP reporter, PAF-induced, GFP fluorescence overnight. inhibition, % at 5 µM. 0.86% of 360,000 active. AID 588850;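 active = at least 50% inhibition at 5 µM, scaled per plate between neutral and stimulator controls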;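 also: PAF is a Pseudomonas aeruginosa culture filtrate used as stimulus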
HIF-2a inh: HIF-2a inhibition. 786-0 RCC cells HIF-2a reporter, luciferase luminescence, overnight. inhibition, % at 18.8 µM. 0.72% of 360,000 active;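 active = inhibition of the luminescence signal of 40% or more relative to plate controls, in a single-dose primary screen at 18.75 µM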
Peg3 promoter: Peg3 promoter activity inhibition | 1.7% of 360,000 active | HeLa PEG-Prom luciferase reporter, luminescence, overnight | inhibition, % at 20 µM;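 active = inhibition of at least 50% at 20 µM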
TWEAK Fn14 block: inhibitors of TWEAK-Fn14 interaction signaling | TWEAK-stimulated Fn14 reporter cells, luciferase luminescence, 8 h | inhibition, % at 10 µM | 2% of 360,000 active | AID 1159606; in the data active = inhibition above about 50%
KKLEB cytotox: CF airway cell cytotoxicity counter-screen | activity change (cytotoxicity), % at 5 µM | AID 602141 | KKLEB CF airway cells viability, ATPlite luminescence, overnight; hits give low values; cells stimulated with P. aeruginosa culture filtrate | 0.36% of 360,000 active;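 active = corrected activity change at or below -50% at 5 µM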
TROY NFkB inh: blocks TROY-dependent signaling in reporter cells. Q293 LMP1-TROYcd NF-kB luciferase reporter, 4 h. inhibition, % at 10 µM. 0.98% of 360,000 active. AID 1347056;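 active = compounds whose plate-normalised and pattern-corrected inhibition of the luciferase reporter signal at the single screening dose is 50% or more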
Numbers stand for hits. Shown are actives, neighbours in structure and some others; about 4% of the full set was active somewhere.

For c1ccc(Cn2cc(-c3ccccc3)cn2)cc1 the results were CF NFkB inh inactive, HIF-2a inh inactive, Peg3 promoter inactive, TWEAK Fn14 block inactive, KKLEB cytotox inactive and TROY NFkB inh inactive.
For Cc1noc(NS(=O)(=O)c2ccc(N/C=C\C(=O)c3ccncc3)cc2)c1C the results were CF NFkB inh inactive, HIF-2a inh inactive, Peg3 promoter inactive, TWEAK Fn14 block inactive, KKLEB cytotox inactive and TROY NFkB inh inactive.
`COCCCNC(=O)C1CCC(=O)N1Cc1ccccc1Cl` (stereo not given) gave CF NFkB inh inactive, HIF-2a inh inactive, Peg3 promoter inactive, TWEAK Fn14 block 85 and KKLEB cytotox inactive.
For COc1ccc(Br)cc1S(=O)(=O)NCCc1cccs1 the results were CF NFkB inh inactive, HIF-2a inh inactive, Peg3 promoter inactive, TWEAK Fn14 block inactive, KKLEB cytotox inactive and TROY NFkB inh inactive.
`Clc1ccc2c(c1)C(N1CCNCC1)Cc1ccccc1S2` (stereo not given) gave CF NFkB inh inactive, HIF-2a inh inactive, Peg3 promoter 104, TWEAK Fn14 block inactive, KKLEB cytotox inactive and TROY NFkB inh inactive.
`COc1ccc(Br)cc1C(=O)Nc1ccc(NC(=O)c2ccco2)cc1` gave CF NFkB inh inactive, HIF-2a inh inactive, Peg3 promoter inactive, TWEAK Fn14 block inactive, KKLEB cytotox inactive and TROY NFkB inh inactive.
`NC1=CC(=O)C(=O)c2ccccc21` gave CF NFkB inh 68, HIF-2a inh inactive, Peg3 promoter 55, TWEAK Fn14 block inactive, KKLEB cytotox inactive and TROY NFkB inh inactive.
`CC(C)NC(=O)Nc1nnc([C@@H]2C[C@H](O)[C@@H](CO)O2)s1` gave CF NFkB inh inactive, HIF-2a inh inactive, Peg3 promoter inactive, TWEAK Fn14 block inactive, KKLEB cytotox inactive and TROY NFkB inh inactive.
COc1ccccc1-c1ccc2c(c1)C(C)(Cc1cc(Cl)ccc1C(F)(F)F)C(=O)N2 (stereo not given) was read as CF NFkB inh inactive, HIF-2a inh inactive, Peg3 promoter 78, TWEAK Fn14 block inactive, KKLEB cytotox inactive and TROY NFkB inh inactive.
For O=C(c1ccccc1)c1cnc(-c2ccc(Cl)cc2)s1 the results were CF NFkB inh inactive, HIF-2a inh inactive, Peg3 promoter inactive, TWEAK Fn14 block 62, KKLEB cytotox inactive and TROY NFkB inh inactive.
Screening Cc1ccc(NC(=O)Cc2ccc(Cl)c(Cl)c2)cc1S(=O)(=O)N(C)C returned CF NFkB inh inactive, HIF-2a inh inactive, Peg3 promoter inactive, TWEAK Fn14 block inactive, KKLEB cytotox inactive and TROY NFkB inh inactive.
Cn1cnc([N+](=O)[O-])c1S(=O)(=O)Nc1ccccc1 was read as CF NFkB inh inactive, HIF-2a inh inactive, Peg3 promoter inactive, TWEAK Fn14 block inactive, KKLEB cytotox inactive and TROY NFkB inh inactive.
C[C@H]1CN([C@@H](C)CO)C(=O)c2cc(Br)cnc2O[C@H]1CN(C)C(=O)c1ccc2c(c1)OCO2 was read as CF NFkB inh inactive, HIF-2a inh inactive, Peg3 promoter inactive, TWEAK Fn14 block inactive, KKLEB cytotox inactive and TROY NFkB inh inactive.
CC(=O)c1c(OC(=O)c2ccccc2Br)ccc2c(C)cc(=O)oc12 was read as CF NFkB inh inactive, HIF-2a inh inactive, Peg3 promoter inactive, TWEAK Fn14 block 54, KKLEB cytotox inactive and TROY NFkB inh inactive.
For Cc1c(C)n2c(SCC(=O)N3CCCCC3)nnc2[nH]c1=O the results were CF NFkB inh inactive, HIF-2a inh inactive, Peg3 promoter inactive, TWEAK Fn14 block inactive, KKLEB cytotox inactive and TROY NFkB inh inactive.
For O=[N+]([O-])c1cccc(S(=O)(=O)N2CCCCC2c2cccnc2)c1 (stereo not given) the results were CF NFkB inh inactive, HIF-2a inh inactive, Peg3 promoter inactive, TWEAK Fn14 block inactive, KKLEB cytotox inactive and TROY NFkB inh inactive.
For CC1=NN(c2nc(-c3ccc(C)cc3)cs2)C(=O)C1N=Nc1ccccc1O (stereo not given) the results were CF NFkB inh inactive, HIF-2a inh inactive, Peg3 promoter inactive, TWEAK Fn14 block 62, KKLEB cytotox inactive and TROY NFkB inh inactive.
For O=S(=O)(NC(=NC1CCCCC1)c1ccccc1F)c1ccccc1 the results were CF NFkB inh inactive, HIF-2a inh inactive, Peg3 promoter inactive, TWEAK Fn14 block 63, KKLEB cytotox inactive and TROY NFkB inh inactive.
`Cc1ccccc1CSc1nc(C(C)(C)C)cc(=O)[nH]1` gave CF NFkB inh inactive, HIF-2a inh inactive, Peg3 promoter inactive, TWEAK Fn14 block inactive, KKLEB cytotox inactive and TROY NFkB inh 65.
For O=C(NNC(=S)NC1CCCCC1)c1sc2ccccc2c1Cl the results were CF NFkB inh inactive, HIF-2a inh inactive, Peg3 promoter inactive, TWEAK Fn14 block inactive, KKLEB cytotox inactive and TROY NFkB inh 76.
Screening COc1ccc(C(NC(=O)C2CCN(CCOc3ccc(Cl)cc3Cl)CC2)c2ccccc2C)cn1 (stereo not given) returned CF NFkB inh inactive, HIF-2a inh inactive, Peg3 promoter inactive, TWEAK Fn14 block inactive, KKLEB cytotox inactive and TROY NFkB inh inactive.
`O=C1NC[C@H](CCCCN2C[C@H](Cc3ccccc3)N(CCc3ccccc3)C(=O)C2=O)N(CCC2CCCCC2)C1=O` gave HIF-2a inh inactive, TWEAK Fn14 block inactive and TROY NFkB inh inactive.
Screening CCn1c(Sc2ccc([N+](=O)[O-])cn2)nnc1-c1ccco1 returned CF NFkB inh inactive, HIF-2a inh inactive, Peg3 promoter inactive, TWEAK Fn14 block 55, KKLEB cytotox inactive and TROY NFkB inh inactive.
`CC(C)(C)c1nnc(NC(=O)c2ccc3c(c2)OCO3)s1` gave CF NFkB inh inactive, HIF-2a inh inactive, Peg3 promoter inactive, TWEAK Fn14 block inactive, KKLEB cytotox inactive and TROY NFkB inh inactive.
For OCCN(Cc1ccccc1)c1ncnc2sccc12 the results were CF NFkB inh inactive, HIF-2a inh inactive, Peg3 promoter inactive, TWEAK Fn14 block inactive, KKLEB cytotox inactive and TROY NFkB inh inactive.
COc1ccc(CC(N)c2csc(NC(=O)Nc3ccccc3-c3ccccc3)n2)cc1 (stereo not given) was read as CF NFkB inh inactive, HIF-2a inh inactive, Peg3 promoter 92, TWEAK Fn14 block inactive, KKLEB cytotox inactive and TROY NFkB inh inactive.
Cc1ccc(NC2=C/C(=N/S(=O)(=O)c3cccs3)c3ccccc3C2=O)cc1C was read as CF NFkB inh inactive, HIF-2a inh inactive, Peg3 promoter inactive, TWEAK Fn14 block inactive, KKLEB cytotox inactive and TROY NFkB inh inactive.
For COc1cc(C2CC(=O)Oc3cc(C)c(Br)c(C)c32)cc(OC)c1OC (stereo not given) the results were CF NFkB inh inactive, HIF-2a inh inactive, Peg3 promoter inactive, TWEAK Fn14 block inactive, KKLEB cytotox inactive and TROY NFkB inh inactive.
For Cc1cc(O)c(C(C)C)cc1NC(=O)Nc1ccc([N+](=O)[O-])cc1 the results were CF NFkB inh inactive, HIF-2a inh inactive, Peg3 promoter inactive, TWEAK Fn14 block inactive, KKLEB cytotox inactive and TROY NFkB inh inactive.

Bioassay records from PubChem BioAssay.
